Results taken from PubChem BioAssay AID1159580 (chemical genetic matrix, 2015).
The whole screen tested about 5,500 compounds, of which about 2,000 (36%) were called active. Another 18% or so got no clear call; they are omitted. Rule as the data show it: active = normalized growth mostly below about 0.91 (no sharp cut-off); inconclusive = no clear call, values can overlap the other calls; inactive = mostly above about 0.92. Some of the results follow.

Assay: chemical genetic growth profiling, strain panel (AID 1159580);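 also: tested at 20 µM; growth read once vehicle control cultures reached saturation at 30 °C; 1 = growth at the plate median or of vehicle wells; lower values mean less growth of the strain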
Conditions: growth OD
[1] = S. cerevisiae deletion strains, locus YAL013W, strain DEP1, hits give low values
[2] = S. cerevisiae deletion strains, locus YDR150W, strain NUM1, hits give low values
[3] = S. cerevisiae deletion strains, locus YJR075W, strain HOC1, hits give low values
[4] = S. cerevisiae deletion strains, locus YMR263W, strain SAP30, hits give low values
[5] = S. cerevisiae deletion strains, locus YNL153C, strain GIM3, hits give low values
[6] = S. cerevisiae deletion strains, locus YNL322C, strain KRE1, hits give low values
[7] = S. cerevisiae deletion strains, locus YPL055C, strain LGE1, hits give low values
[8] = S. cerevisiae deletion strains, locus YBR229C, strain ROT2, hits give low values
[9] = S. cerevisiae deletion strains, locus YDL101C, strain DUN1, hits give low values
[10] = S. cerevisiae deletion strains, locus YEL061C, strain CIN8, hits give low values
[11] = S. cerevisiae deletion strains, locus YGR078C, strain PAC10, hits give low values
[12] = S. cerevisiae deletion strains, locus YHR030C, strain SLT2, hits give low values
[13] = S. cerevisiae deletion strains, locus YHR087W, strain rtc3, hits give low values
[14] = S. cerevisiae deletion strains, locus YJR043C, strain POL32, hits give low values
[15] = S. cerevisiae deletion strains, locus YKL190W, strain CNB1, hits give low values
[16] = S. cerevisiae deletion strains, locus YLR039C, strain RIC1, hits give low values
[17] = S. cerevisiae deletion strains, locus YLR058C, strain SHM2 (second series), hits give low values
[18] = S. cerevisiae deletion strains, locus YLR085C, strain ARP6, hits give low values
[19] = S. cerevisiae deletion strains, locus YLR262C, strain YPT6, hits give low values
[20] = S. cerevisiae deletion strains, locus YML094W, strain GIM5, hits give low values
[21] = S. cerevisiae deletion strains, locus YMR219W, strain ESC1, hits give low values
[22] = S. cerevisiae deletion strains, locus YNL298W, strain CLA4 (second series), hits give low values
[23] = S. cerevisiae deletion strains, locus YNR030W, strain Alg12, hits give low values
[24] = S. cerevisiae deletion strains, locus YOL006C, strain TOP1, hits give low values
[25] = S. cerevisiae deletion strains, locus YPL241C, strain CIN2, hits give low values
[26] = S. cerevisiae deletion strains, locus YPR135W, strain CTF4, hits give low values

Measured: normalized growth

NC(=O)CCC(N)C(=O)O (stereo not drawn)
inactive: [1] 1.02 | S. cerevisiae deletion strains, locus YAL040C, strain CLN3, hits give low values 0.998 | S. cerevisiae deletion strains, locus YCL061C, strain MRC1 (second series), hits give low values 1 | [2] 0.999 | S. cerevisiae deletion strains, locus YDR363W, strain ESC2, hits give low values 1.01 | S. cerevisiae deletion strains, locus YER002W, strain NOP16, hits give low values 1.02 | S. cerevisiae deletion strains, locus YGR229C, strain SMI1, hits give low values 1.04 | [3] 1.01 | [4] 0.997 | S. cerevisiae deletion strains, locus YNL128W, strain TEP1, hits give low values 0.987 | [5] 0.99 | S. cerevisiae deletion strains, locus YNL175C, strain NOP13, hits give low values 0.996 | S. cerevisiae deletion strains, locus YNL197C, strain WHI3, hits give low values 0.997 | S. cerevisiae deletion strains, locus YNL224C, strain SQS1, hits give low values 0.993 | [6] 1.01 | S. cerevisiae deletion strains, locus YOR083W, strain WHI5 (second series), hits give low values 1.01 | [7] 1.03

BrC12CC3CC(CC(C3)C1)C2
inactive: [1] 1 | [8] 1.02 | [9] 1.01 | [2] 0.961 | [10] 1.01 | [11] 0.997 | [12] 1.05 | [13] 0.971 | [14] 1.02 | [3] 1.03 | [15] 1 | [16] 1.02 | [17] 1.02 | [18] 1.01 | [19] 1.02 | [20] 0.997 | [21] 1 | [4] 0.975 | [5] 1.02 | [22] 0.996 | [6] 1.01 | [23] 0.999 | [24] 1.01 | [7] 1.03 | [25] 1 | [26] 0.99

CC1CC2C(C(O)CC3(C)C2CCC3(O)C(=O)COC(=O)CCC(=O)O)C2(C)C=CC(=O)C=C12 (stereo not drawn)
inactive: S. cerevisiae deletion strains, locus YBR021W, strain FUR4, hits give low values 1.08 | [8] 1 | S. cerevisiae deletion strains, locus YCL029C, strain bik1, hits give low values 0.97 | S. cerevisiae deletion strains, locus YDL035C, strain GPR1, hits give low values 1.01 | S. cerevisiae deletion strains, locus YDL074C, strain BRE1, hits give low values 1.01 | [9] 1.01 | S. cerevisiae deletion strains, locus YDL185W, strain tfp1, hits give low values 0.959 | S. cerevisiae deletion strains, locus YDL192W, strain arf1, hits give low values 0.982 | S. cerevisiae deletion strains, locus YDR101C, strain arx1, hits give low values 0.993 | [2] 1 | S. cerevisiae deletion strains, locus YDR162C, strain NBP2, hits give low values 1.02 | S. cerevisiae deletion strains, locus YDR318W, strain mcm21, hits give low values 0.989 | S. cerevisiae deletion strains, locus YDR388W, hits give low values 0.997 | S. cerevisiae deletion strains, locus YDR502C, strain sam2, hits give low values 0.982 | [10] 1.01 | S. cerevisiae deletion strains, locus YER110C, hits give low values 0.977 | S. cerevisiae deletion strains, locus YER155C, strain BEM2, hits give low values 1.01 | S. cerevisiae deletion strains, locus YER167W, strain BCK2, hits give low values 1.01 | S. cerevisiae deletion strains, locus YGL078C, strain dbp3, hits give low values 0.984 | S. cerevisiae deletion strains, locus YGL086W, strain mad1, hits give low values 1 | S. cerevisiae deletion strains, locus YGL248W, strain PDE1, hits give low values 1.01 | S. cerevisiae deletion strains, locus YGR135W, strain pre9, hits give low values 0.982 | S. cerevisiae deletion strains, locus YGR252W, strain gcn5, hits give low values 0.992 | [12] 0.987 | S. cerevisiae deletion strains, locus YHR079C, strain IRE1 (second series), hits give low values 0.979 | S. cerevisiae deletion strains, locus YHR094C, strain hxt1, hits give low values 0.994 | S. cerevisiae deletion strains, locus YHR129C, strain ARP1, hits give low values 0.999 | S. cerevisiae deletion strains, locus YHR200W, strain rpn10, hits give low values 0.987 | S. cerevisiae deletion strains, locus YIL066C, strain RNR3, hits give low values 1.03 | S. cerevisiae deletion strains, locus YIL073C, strain SPO22, hits give low values 0.973 | S. cerevisiae deletion strains, locus YIL125W, strain kgd1, hits give low values 0.983 | S. cerevisiae deletion strains, locus YIR030C, strain dcg1, hits give low values 0.978 | S. cerevisiae deletion strains, locus YJL095W, strain BCK1, hits give low values 1.05 | S. cerevisiae deletion strains, locus YJL134W, strain LCB3, hits give low values 0.999 | S. cerevisiae deletion strains, locus YJL168C, strain set2, hits give low values 0.979 | S. cerevisiae deletion strains, locus YJL187C, strain SWE1 (second series), hits give low values 1.02 | [14] 1.04 | [3] 1 | S. cerevisiae deletion strains, locus YKL009W, strain mrt4, hits give low values 0.97 | S. cerevisiae deletion strains, locus YKL068W, hits give low values 0.968 | S. cerevisiae deletion strains, locus YKL085W, strain MDH1 (second series), hits give low values 0.994 | S. cerevisiae deletion strains, locus YKL085W, strain MDH1, hits give low values 0.994 | S. cerevisiae deletion strains, locus YKR001C, strain vps1, hits give low values 0.984 | [16] 1.03 | S. cerevisiae deletion strains, locus YLR058C, strain SHM2, hits give low values 0.999 | S. cerevisiae deletion strains, locus YLR102C, strain apc9, hits give low values 0.991 | [19] 0.98 | S. cerevisiae deletion strains, locus YLR268W, strain sec22, hits give low values 0.99 | S. cerevisiae deletion strains, locus YLR330W, strain CHS5, hits give low values 0.987 | S. cerevisiae deletion strains, locus YLR342W, strain FKS1 (second series), hits give low values 1.04 | S. cerevisiae deletion strains, locus YLR371W, strain rom2, hits give low values 0.979 | S. cerevisiae deletion strains, locus YLR418C, strain cdc73, hits give low values 1.02 | S. cerevisiae deletion strains, locus YML016C, strain PPZ1, hits give low values 1.01 | S. cerevisiae deletion strains, locus YML032C, strain rad52, hits give low values 1 | S. cerevisiae deletion strains, locus YML124C, strain tub3, hits give low values 0.987 | S. cerevisiae deletion strains, locus YMR078C, strain ctf18, hits give low values 0.979 | S. cerevisiae deletion strains, locus YMR223W, strain ubp8, hits give low values 0.981 | [4] 1.02 | S. cerevisiae deletion strains, locus YMR307W, strain GAS1, hits give low values 1.13 | S. cerevisiae deletion strains, locus YNL067W, strain RPL9B, hits give low values 1.03 | [5] 1.03 | S. cerevisiae deletion strains, locus YNL233W, strain BNI4, hits give low values 1.04 | S. cerevisiae deletion strains, locus YNL250W, strain rad50, hits give low values 0.966 | S. cerevisiae deletion strains, locus YNL271C, strain bni1, hits give low values 0.999 | S. cerevisiae deletion strains, locus YNL298W, strain CLA4, hits give low values 0.993 | S. cerevisiae deletion strains, locus YNL307C, strain MCK1, hits give low values 0.987 | [6] 1.01 | S. cerevisiae deletion strains, locus YNR052C, strain pop2, hits give low values 0.982 | S. cerevisiae deletion strains, locus YOL012C, strain htz1 0.933 | S. cerevisiae deletion strains, locus YOL147C, strain pex11, hits give low values 0.993 | S. cerevisiae deletion strains, locus YOR061W, strain CKA2, hits give low values 1 | S. cerevisiae deletion strains, locus YOR069W, strain VPS5, hits give low values 1 | S. cerevisiae deletion strains, locus YOR136W, strain idh2, hits give low values 0.99 | S. cerevisiae deletion strains, locus YOR144C, strain elg1, hits give low values 1 | S. cerevisiae deletion strains, locus YOR184W, strain ser1, hits give low values 1.01 | S. cerevisiae deletion strains, locus YOR316C, strain cot1, hits give low values 1 | S. cerevisiae deletion strains, locus YPR119W, strain clb2, hits give low values 0.986 | S. cerevisiae deletion strains, locus YPR141C, strain kar3, hits give low values 0.972 | S. cerevisiae deletion strains, locus YPR163C, strain tif3, hits give low values 0.985 | S. cerevisiae deletion strains, locus YPR167C, strain met16, hits give low values 0.969 | S. cerevisiae deletion strains, strain wtn01, hits give low values 0.995 | S. cerevisiae strains, strain wild type, hits give low values 1.01

O=C(Nc1ccc(Cl)cc1Cl)c1cnccn1
active: [12] 0.606 | [15] 0.862 | [16] 0.788 | [18] 0.656
inactive: [1] 0.943 | [8] 0.963 | S. cerevisiae deletion strains, locus YCL061C, strain MRC1, hits give low values 0.98 | [9] 0.982 | S. cerevisiae deletion strains, locus YDL134C, strain PPH21, hits give low values 0.989 | [2] 0.989 | [10] 0.95 | [11] 0.991 | [13] 0.973 | [14] 1.01 | [3] 1.01 | [17] 0.975 | [19] 0.87 | [20] 0.91 | [21] 0.99 | [4] 0.966 | [5] 0.98 | [22] 0.911 | [6] 0.986 | [23] 0.94 | [24] 0.773 | [7] 0.9 | [25] 0.9 | [26] 0.768
